# Source: PMC12136788
# Numbering of substitutions follows the chain as printed. Whole data set: some 24,000 sequences, median “enrichment r” near 0.99, cut for the highest 2% near 3.7. The entries come from a sample that favours the highest values as a whole.
# T1: UNK ZnF1-3 (human, UniProt Q9C0B0 31-174)
# T1 sequence: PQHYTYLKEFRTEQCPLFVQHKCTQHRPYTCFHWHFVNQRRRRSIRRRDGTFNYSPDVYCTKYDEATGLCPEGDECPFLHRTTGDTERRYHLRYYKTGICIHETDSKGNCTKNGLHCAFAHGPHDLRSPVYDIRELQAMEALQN
# B1: chr5:145543945:145543946:-_ENSG00000133706_ENST00000545646|hu_mus|FALSE|FALSE (ssRNA)
# RNA: GGGAGUUCUACAGUCCGACGAUCCUGAACGGCCAGUGGUGGGAAAUAAUCAAGCCAGUGCUCUGCUUCAGAAAACUUCACUAUGUCGUCAUCAGAGAGCCCAAGGGAUUUCAUAAUGUCCCACUGGUACUUAGAAGAUCCUGCCAACAGAGGAUUGAGCAUCA
# B2: chr7:141445308:141445309:+_ENSG00000106028_ENST00000265304|hu_hu|hu_hu_hu_mus_False|28_98 (ssRNA)
# RNA: GGGAGUUCUACAGUCCGACGAUCUAUGAUUGUUGUUGCUUGUCGCCUCACAUUGUUUUUAUCCAUGUACUCGCCAUAGUCCACUUUCCCUUCCACAAAUAUACGAGACCCCUUUUUCACAUACUGAUAUGCCACAUCUCUGAGCAACAGAGGAUUGAGCAUCA
# B3: 39165641_39167405_4275_CDS_ENSMUSG00000037475_ENSMUST00000047037|mouse|control|control (ssRNA)
# RNA: GGGAGUUCUACAGUCCGACGAUCUGAAGAGUCCUUGAGAUCGAUGAGACUGUCCUUUACUGUGGAGGAAUGUGAUGGAGAAGGAUGACUAUCAAUUUUGCGGCGUUUUUGUUCCCUGUCAGGCUCCGAGAUAUCUGAUCGGGGCAACAGAGGAUUGAGCAUCA
# B4: chr8:114060920:114060921:+_ENSMUSG00000033545_ENSMUST00000095176|mus_mus|FALSE|FALSE (ssRNA)
# RNA: GGGAGUUCUACAGUCCGACGAUCCGGGUGGAGGUCUGGGCGAACAUAAAGGCGGAGGGUUGGGGUUGGGGAGAGUCACAAAAGAGCCCCGAGGGGAGAAAAAUGAAAAAAGGUGAGGGGGGGAAUCCUCAAAAAAAAUCCGCGCAACAGAGGAUUGAGCAUCA
# B5: chr11:87793471:87793472:-_ENSMUSG00000020483_ENSMUST00000020775|mus_mus|mus_mus_mus_hu_False|68_108 (ssRNA)
# RNA: GGGAGUUCUACAGUCCGACGAUCUGGGGGCUGGGGAAAAAGAAUAAGCUGGAUCCCCCACCCCCCCACAGUGUCAACCCUACACGAGAGUUUUGAAGGCGACUCAUGAAAAUCAGCAGCUCAAACGGCAAUGACCACCCCACCCAACAGAGGAUUGAGCAUCA
# B6: chr11:46405157:46405158:+_ENSG00000110492_ENST00000395566|hu_hu|hu_hu_hu_mus_False|28_98 (ssRNA)
# RNA: GGGAGUUCUACAGUCCGACGAUCCCCUCCCCACUUUGGCUGGGGAGUGUGGGCGUGAGAGGACAGGCGUGAUUGACAGAGCUGACAGGAAGACAAAAGGCACUGGUGGGUCACAUCUUGGGCCUGUGGGAGAGGAGGGCUCCGCAACAGAGGAUUGAGCAUCA
# B7: chr9:58044877:58044878:-_ENSMUSG00000051243_ENSMUST00000114144|mus_hu|FALSE|FALSE (ssRNA)
# RNA: GGGAGUUCUACAGUCCGACGAUCUCCCAGAGGCUGGGAAGGGGGUGUUAGCACCAGACCCGAAAUGUCGCUGUCUUUGAAAACAACGAAAACAGGAAAAUCUGAGCGCGGAGCUGAAAGGCGCCCCAGGCACCGGGCUGGACUCAACAGAGGAUUGAGCAUCA
# B8: chr8:114060920:114060921:+_ENSMUSG00000033545_ENSMUST00000095176|mus_hu|FALSE|FALSE (ssRNA)
# RNA: GGGAGUUCUACAGUCCGACGAUCCCACUUCUCAGCAGCAGGGGGAGGGCUGGGCGAGCAUAAAGGGGGAGGGAGUCAAAAAGGAGACCCGGAGGGAGAAAAGGAAAAAAAGCAAAAGGAAAAAAGGAAAAAACCCGCGGGGCGCAACAGAGGAUUGAGCAUCA
# B9: 11472005_11472125_940_CDS_ENSG00000105520_ENST00000251473|human|control|control (ssRNA)
# RNA: GGGAGUUCUACAGUCCGACGAUCCUUGCAGGGGAAGGCGCGGCGCGCGGCGGCCACGAGGCUGGGACUGCCAGCGCAGGCACCCUGGUCAGUGACAAAGCGGUCGGGACCUGGCCGAUCCGGAGAAGGUGGCAGGCAGCCCAGCAACAGAGGAUUGAGCAUCA
# B10: chr17:45760540:45760541:+_ENSG00000108424_ENST00000290158|hu_hu|motif|central (ssRNA)
# RNA: GGGAGUUCUACAGUCCGACGAUCUUUCCCUAGAGUAAAAAAAACAAAAAACAAAACCAAAAAAAAAAAACAAAACAAAACCGGAAGAGCGUCUUUCCUCUGUGUGUGUGUUUUUUUUUUUUUUUUUUUUUUUUUUUUUACAUCCAACAGAGGAUUGAGCAUCA
# B11: chr3:41267201:41267202:+_ENSG00000168036_ENST00000349496|hu_mus|motif|central (ssRNA)
# RNA: GGGAGUUCUACAGUCCGACGAUCCAAGAAUUUCACGUUUGUUUUGUUGAGCAAAGCAACCAUUUUCUGCAGUCCACCAGCGGGGCGCACUGCCAUUUUAGCUCCUUCCUGAUGGAGCAGGAGAUUAUGCAGUGUCGUGAUGGCCAACAGAGGAUUGAGCAUCA
# B12: chr17:15081082:15081083:+_ENSMUSG00000050088_ENSMUST00000052691|mus_mus|FALSE|FALSE (ssRNA)
# RNA: GGGAGUUCUACAGUCCGACGAUCUGCUCCAGCAUAUUCAAGGGAUCAGAAGAGAAUUUCAAGCACCAGUUUCAAAAUGCUAAUCAAUAUCGUCCAGAGAACUGAUUCCUCCUCUUGGGCUGCCUCUUCUGGAGCGUAAGCCUGCAACAGAGGAUUGAGCAUCA
# B13: chr11:51935959:51935960:+_ENSMUSG00000020349_ENSMUST00000020608|mus_hu|FALSE|FALSE (ssRNA)
# RNA: GGGAGUUCUACAGUCCGACGAUCGGUUCUGACAAUAACAAAGAACAACAUGGGGCUGAGAUUUGAGUAGGGAAUAAACUGAGUGCAGACAAAUCAUAUAAUUAAAUUAAACGGUAUCCCUGAAAAUAAAAAGAACAAUUUCAACAACAGAGGAUUGAGCAUCA
# B14: chr2:203071915:203071916:-_ENSG00000116030_ENST00000392246|hu_mus|FALSE|FALSE (ssRNA)
# RNA: GGGAGUUCUACAGUCCGACGAUCCUAAGAGAUGGAGUGCCAGUAUUCAAUUUUCAUUUUGAACACCACAUUACAAAAGAACUAUUUUUAAAAAUAAAAAAGGAUUGAGGGAAAGGAAAAAUAAAAAAUAAAAAGAAUUAUCUACAACAGAGGAUUGAGCAUCA
# B15: chr16:36085169:36085170:+_ENSMUSG00000075229_ENSMUST00000164916|mus_mus|FALSE|FALSE (ssRNA)
# RNA: GGGAGUUCUACAGUCCGACGAUCCUUUAAUAACGUUAAGUCAUCCAGGUUCUUUUCUCUCUCUUCUCGGAGACUUUUUACUACUGCUGAGGUCUGGGCUAUACAGUUCUUUAUAACUCUGUCCCUACUGACAUGAGCUGCCAUCAACAGAGGAUUGAGCAUCA
# B16: chr6:31461392:31461393:+_ENSMUSG00000025609_ENSMUST00000026699|mus_mus|motif|central (ssRNA)
# RNA: GGGAGUUCUACAGUCCGACGAUCACCUGACGGACACUAGAGGCUUUGGAUAACCAUGUCAUUUCAACAGUAAGACAAACGGUAGAGACAACCCCCACAGUCAAAAACCACAUAUAAAAAUUAGAAUUUGCUUAAUACAGAAAACAACAGAGGAUUGAGCAUCA
# B17: chr2:203071915:203071916:-_ENSG00000116030_ENST00000392246|hu_mus|motif|central (ssRNA)
# RNA: B14 RNA with U82G, A83G
# B18: chr8:96496865:96496866:-_ENSMUSG00000031751_ENSMUST00000053766|mus_hu|motif|central (ssRNA)
# RNA: GGGAGUUCUACAGUCCGACGAUCGCAGUCCAGUCAACACCAGAAGAGAUCAUACCUACAGUUAAAAUUUGCAGUGUUUCGGAGGGGAAGAGAAAUGUCACAUAGAAAGUAUUACAAAGAAGGAUUAAAUUUAUCAGCUGUCCACAACAGAGGAUUGAGCAUCA
# B19: chr3:100438856:100438857:+_ENSG00000114354_ENST00000490574|hu_hu|motif|central (ssRNA)
# RNA: GGGAGUUCUACAGUCCGACGAUCAACAAAUAAUGUCAGUUUCAGUAUCCUACUGCACUGAAUUGCAAAGGAAAGGUCAGAACGGUCAAAAAUUGUUAUAAGAUCUCCAUCUUCAUCUUUAUACUUUAUUGUUACUUCAUCAUUCAACAGAGGAUUGAGCAUCA
# B20: 110847190_110847310_5644_3pUTR_ENSMUSG00000021700_ENSMUST00000167824|mouse|control|control (ssRNA)
# RNA: GGGAGUUCUACAGUCCGACGAUCUAGUUGCUGAGGGGAACUGAAGAAUGAGGCAAUGCUGUUCUGUGGGGAUAGUGCUUUUAGAAUAUCCUUAAUCAUUUUUUUUUAAAAAACAUGUGGCAGUAUAAAAGGACUACACAAUGACAACAGAGGAUUGAGCAUCA
# B21: chr2:55200753:55200754:-_ENSG00000115310_ENST00000317610|hu_mus|FALSE|FALSE (ssRNA)
# RNA: GGGAGUUCUACAGUCCGACGAUCUUGGAUUUUGGCCAUGGCAUCCUUAACGCUCUUGUUUGCAAGUCCUAGAUAAUGAUCUAUCUGCGCCUGAUGCCGUUCAUAUAUAACAGGAAUACUGAAGAGUGAGAUCAGAGCUAAAAUCAACAGAGGAUUGAGCAUCA
# B22: chr13:113752066:113752067:+_ENSG00000126217_ENST00000375604|hu_mus|FALSE|FALSE (ssRNA)
# RNA: GGGAGUUCUACAGUCCGACGAUCAGGGGAAGUGGGGCCUGCCCUGACGUGGAGAGGCAGCCAGUGCCUGAGUUGCUGAGGAUGACUGACAGCAUGGAGUUAUACAUUUUCUUUAAAAAUAAUAAAAAUAUCCUAAUUUAAUGACAACAGAGGAUUGAGCAUCA
# Molecular target: T1, UNK ZnF1-3
# Test: nsRBNS (natural sequence RNA bind-n-seq); RBNS binding buffer (assumed for nsRBNS): 25 mM Tris pH 7.5, 150 mM KCl, 3 mM MgCl2, 0.01% Triton X-100, 500 ug/ml BSA, 20 U/ml SUPERase-In, 4 C; UNK is unkempt and MSI1 is Musashi-1; names of the RNAs are library labels; protein concentration not given here; high values mean tight binding
row,Binder,binding signal
1,B1,0.979 enrichment R
2,B2,0.605 enrichment R
3,B3,1.19 enrichment R
4,B4,4.66 enrichment R
5,B5,1.65 enrichment R
6,B6,2.01 enrichment R
7,B7,1.01 enrichment R
8,B8,5.92 enrichment R
9,B9,0.958 enrichment R
10,B10,3.38 enrichment R
11,B11,0.539 enrichment R
12,B12,1.42 enrichment R
13,B13,3.8 enrichment R
14,B14,10.6 enrichment R
15,B15,0.477 enrichment R
16,B16,3.37 enrichment R
17,B17,10.9 enrichment R
18,B18,3.52 enrichment R
19,B19,0.76 enrichment R
20,B20,1.67 enrichment R
21,B21,1.23 enrichment R
22,B22,3.79 enrichment R
